The inhibition is the relative decrease from the control value, in per cent.

Screen size: about 290,000 compounds; about 3,100 (1.1%) were called active. No stated cut-off is given here; in the data, active means inhibition above about 16% (passing the limit was not always enough); inactive means the rest. The sample as a whole holds a higher share of actives than the screen did.

In this assay the target is Neuropeptides B/W receptor type 1 (Homo sapiens) (UniProt P48145). Kind of assay: GPR7 receptor antagonists, primary screen, cell-based, fluorescence, single concentration (AID 1861).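 Further: cells stimulated with the agonist NPW; 0% = agonist with vehicle and 100% = vehicle without agonist.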 Particulars: GPR7-expressing cells, fluorescence antagonist assay; at 4.4 µM; active compounds read high.
Sequence of Neuropeptides B/W receptor type 1 (Homo sapiens) (P48145 whole entry, looked up): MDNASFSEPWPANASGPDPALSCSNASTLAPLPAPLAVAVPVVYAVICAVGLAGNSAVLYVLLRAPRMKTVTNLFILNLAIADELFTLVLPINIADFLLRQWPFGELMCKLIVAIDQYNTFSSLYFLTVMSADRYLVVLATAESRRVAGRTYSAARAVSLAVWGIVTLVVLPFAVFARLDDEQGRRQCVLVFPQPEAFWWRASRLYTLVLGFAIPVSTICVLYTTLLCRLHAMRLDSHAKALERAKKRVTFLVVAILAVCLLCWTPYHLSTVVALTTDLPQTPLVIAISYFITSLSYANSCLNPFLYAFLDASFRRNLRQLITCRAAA
Regarding `CC(=O)NNC(=O)c1csc(Cc2c(Cl)sc3ccc(Cl)cc23)n1`, the inhibition is 0.26% (inactive).

As to `O=C(NC(=O)c1ccccc1)NC(=O)c1ccccc1`, the inhibition was 6% (inactive).

For the compound `COCc1ccc(C(=O)NC2CC(C)(C)Cc3c2cnn3-c2ccc(C)cc2)o1` (centres undefined), the inhibition was -0.16% (inactive).

`CN(C)c1ccc(Nc2c3c4c(cccc4n(C)c2=O)C(=O)c2ccccc2-3)cc1`: the inhibition is -1.09% (inactive).

As to `COc1ccc(N(CC(=O)NCc2ccc(F)cc2)C(=O)CCC(=O)Nc2nccs2)cc1`, the inhibition was 1.89% (inactive).

As for `Cc1ccccc1CSCCNC(=O)c1ccc(N(C)S(=O)(=O)c2ccccc2)cc1`, the inhibition was 1.47% (inactive).

`COc1cccc(OC)c1C(=O)NC(=S)Nc1ccc(N2CCOCC2)c(Cl)c1`: the inhibition is -6.83% (inactive).

Consider `Cc1cc(-c2ccc(S(=O)(=O)N3CCc4ccccc4C3)s2)on1`, for which the inhibition is 1.59% (inactive).

On to `CC(=O)NCCC(=O)Nc1cc(S(=O)(=O)N2CCCCC2)ccc1Oc1cccc(C)c1`, for which the inhibition is 9.48% (inactive).

As for `CCC1=Nc2cc(C(=O)NCCN3CCCC3)ccc2Sc2ccc(C)cc21`, the inhibition is -5.13% (inactive).

For `O=C(NCCCNc1ccc([N+](=O)[O-])cc1Cl)c1ccccc1F`, the inhibition is 5.46% (inactive).

As for `Cc1ccccc1CN1C[C@@H]2C[C@@H](c3cn(C)nc3-c3ccccc3)N3CCC[C@@]23C1=O`, the inhibition was 25.5% (active).

On to `Cc1ccc(Nc2nnc(SCC(=O)c3cc4ccccc4o3)s2)cc1C`, for which the inhibition is -6.61% (inactive).

`CCOc1cc(/C=C/c2nc3ccccc3c(=O)[nH]2)cc(Br)c1OC`: the inhibition is 19% (inactive).

Regarding `O=C(Nc1ccc2c(c1)OCO2)C1CC(c2c(F)cccc2Cl)=NO1` (centres undefined), the inhibition is 29% (active).

For `COc1ccc(/C=N/NC(=O)C2CC2)c(OC)c1OC`, the inhibition was -4.35% (inactive).

Take `COc1ccccc1/C=N\Nc1cc(C)nc(-n2nc(C)cc2C)n1`: the inhibition was -14.4% (inactive).

For the compound `COc1ccc(Nc2cc(C)nc(-n3nc(C)cc3C)n2)cc1`, the inhibition is 20.7% (active).

As for `O=C(C1CC(=O)N(c2ccc(Br)cc2)C1)N1CCCC1` (centres undefined), the inhibition was -7.92% (inactive).

`O=C(NCc1ccc2c(c1)OCO2)c1cc(F)c(F)cc1Cl`: the inhibition was -4.33% (inactive).

Regarding `CCn1c(SCc2ccccc2)nc2cc(OC)c(OC)cc2c1=O`, the inhibition was -30.7% (inactive).

On to `Cc1nn(C)cc1S(=O)(=O)N1CCN(c2ccc(F)cc2)CC1`, for which the inhibition was -4.94% (inactive).

Turning to `COc1ccccc1N(CC(=O)N/N=C(\C)c1ccccc1O)S(=O)(=O)c1ccc(C)cc1`, the inhibition is -9.35% (inactive).

`O=C(NC1CCCCC1)C1c2ccccc2C(=O)N1Cc1ccco1` (centres undefined): the inhibition was -11.8% (inactive).

`CCOCCCNCc1cc(Br)ccc1OCC`: the inhibition is 10.1% (inactive).

In the case of `CC(=O)c1ccc(NC(=S)NC(=O)CC(C)C)cc1`, the inhibition is -3.47% (inactive).

As to `O=C(COc1ccc(S(=O)(=O)N2CCOCC2)cc1Cl)N1CCOCC1`, the inhibition was -13.2% (inactive).

With `CS(=O)(=O)Nc1ccc(C2=NN(S(C)(=O)=O)C(c3cccs3)C2)cc1` (centres undefined), the inhibition is -8.38% (inactive).

`O=S(=O)(c1ccc(OCC(O)CN2CCN(c3ccccc3Cl)CC2)cc1)N1CCOCC1` (centres undefined): the inhibition was 26% (active).

As for `COc1ccc2cc(C(=O)NCC3CCCO3)[nH]c2c1` (centres undefined), the inhibition was -1.93% (inactive).

For `c1ccc(C2CNCc3c2ccc2ccccc32)cc1` (centres undefined), the inhibition is 38.9% (active).

Turning to `CCCCCCCCn1c2c(c(=N)c3c1CCC3)CCCC2`, the inhibition was 57.5% (active).

On to `CCSc1nsc(NC(=O)Nc2ccccc2OC)n1`, for which the inhibition was 0.35% (inactive).

For the compound `CSCc1ccc(C(=O)Nc2cc(C)cc(C)c2)cc1`, the inhibition was 3.49% (inactive).

With `CN(C)CCOCCOc1ccc(Cl)c2ccccc12`, the inhibition is 14.1% (inactive).

`O=C(CC(O)(C(F)(F)F)C(F)(F)F)Nc1ccc(Cl)c(Cl)c1`: the inhibition was 28.9% (active).

For the compound `Cc1ccc2[nH]cc(CCNC(=O)c3ccc([N+](=O)[O-])cc3)c2c1`, the inhibition is 25% (active).

Turning to `CCn1c(SCC(=O)Nc2ccc3c(c2)OCCO3)nnc1-c1ccncc1`, the inhibition is -4.19% (inactive).

For `Cc1cc(N/N=C\c2ccc(Br)cc2)nc(-n2nc(C)cc2C)n1`, the inhibition is -2.3% (inactive).

Turning to `CCOC(CNC(=O)C1CCN(S(=O)(=O)c2ccc3nc4c(c(C(=O)O)c3c2)CC(C)CC4)CC1)OCC` (centres undefined), the inhibition was -21.9% (inactive).

With `COc1ccc(CNC(=O)COc2cccnc2[N+](=O)[O-])cc1`, the inhibition is 5.06% (inactive).

As for `O=C(/C=C/c1cccc([N+](=O)[O-])c1)N1CCN(Cc2ccccc2)CC1`, the inhibition was 33.7% (inactive).

`S=C(NCCc1ccccc1)Nc1ccccc1`: the inhibition was 21.5% (active).

Take `CCOC(=O)c1sc(NC(=O)CSc2nnc(-c3ccco3)o2)c(C(=O)OCC)c1C`: the inhibition was -9.68% (inactive).

With `Cc1cccc(N(C(=O)c2csnn2)C(C(=O)NCc2ccccc2)c2ccncc2)c1` (centres undefined), the inhibition is -21.8% (inactive).

As to `COC(=O)CCC(=O)N1CCCC(CO)(Cc2ccccc2)C1` (centres undefined), the inhibition was -0.55% (inactive).

On to `O=C1CCCN2N=C(SCC(=O)Nc3ccc(Br)cc3)SC2=N1`, for which the inhibition was 4.5% (inactive).

Turning to `COc1ccc(C2Nc3ccccc3C(=O)N2Cc2ccccc2)cc1Cn1nnc2ccccc21` (centres undefined), the inhibition is 28.4% (active).

Regarding `CCS(=O)(=O)Nc1ccc(C2=NN(S(=O)(=O)c3ccc(F)cc3)C(c3ccco3)C2)cc1` (centres undefined), the inhibition is 1.02% (inactive).

`O=C(NCc1ccco1)/C(=C/c1ccco1)NC(=O)c1ccccc1`: the inhibition is -4.86% (inactive).

Consider `CC(C)CN(C(=O)c1cccc(S(=O)(=O)N2CCCCC2)c1)C1CCS(=O)(=O)C1` (centres undefined), for which the inhibition is 3.39% (inactive).

With `CCOC(=O)C1(CCOc2ccccc2)CCN(Cc2cc(OC)cc(OC)c2)CC1`, the inhibition is 15.4% (inactive).

As to `CS(=O)(=O)Nc1cccc(C2=NN(S(=O)(=O)c3ccccc3)C(c3cccs3)C2)c1` (centres undefined), the inhibition is 30% (active).

Consider `Cc1ccc(S(=O)(=O)N2CCC(C(=O)N[C@@H](C)C(=O)NCc3ccco3)CC2)cc1`, for which the inhibition was 2.63% (inactive).

On to `Cc1cccc2c1N(CC(=O)OC(C)C)C(=O)C2=O`, for which the inhibition is -5.53% (inactive).

With `CN1CCNC(=O)C1CC(=O)NCCC1=CCCCC1` (centres undefined), the inhibition was 18.4% (active).

`COc1cccc(CNC(=O)COc2cc(O)c3c(c2)OC(C)(C)CC3=O)c1`: the inhibition is 1.6% (inactive).

Consider `CCN(CC)Cc1c(C(=O)N/N=C/c2cccc(OCc3ccc(F)cc3)c2)nnn1-c1nonc1N`, for which the inhibition is 6.35% (inactive).

As to `OCCN(Cc1ccccc1)Cc1ccc(Cl)cc1`, the inhibition is -3.11% (inactive).

Consider `COCCn1nnnc1C(c1cc2ccc(OC)cc2[nH]c1=O)N1CCc2ccccc2C1` (centres undefined), for which the inhibition is 17.6% (inactive).

For the compound `CCCC(=O)Nc1nc2ccc(NC(=O)c3c(F)c(F)c(OC)c(F)c3F)cc2s1`, the inhibition is 36.2% (active).

With `COCCNC(=O)c1ccc2c(c1)ncn2-c1ccc(C)c(Cl)c1`, the inhibition is 0.48% (inactive).

With `CC(C)CC(CCc1ccccc1)OS(N)(=O)=O` (centres undefined), the inhibition was -8.91% (inactive).

With `O=C1CN(C(=O)c2ccccc2F)C(c2ccc(F)cc2)c2cc(F)ccc2N1` (centres undefined), the inhibition is -1.3% (inactive).

Take `CN(C)S(=O)(=O)c1ccc(C(=O)NCCN=C2NS(=O)(=O)c3ccccc32)cc1`: the inhibition was -2.36% (inactive).

`Cc1ccc(N2C(=O)C3C4C=CC(CC4)C3C2=O)cc1Cl` (centres undefined): the inhibition was -5.89% (inactive).

Turning to `CC1CN(C(=O)CCC(=O)NCc2cccnc2)c2ccccc2O1` (centres undefined), the inhibition is 6.78% (inactive).

Consider `Oc1ccccc1CNc1ncc(Br)cc1Br`, for which the inhibition is -17.9% (inactive).

`CC(C)(C)CC(C)(C)NCC(O)COCCOc1ccc(Br)cc1` (centres undefined): the inhibition is 36.9% (active).

In the case of `O=C(Nc1ccccc1Cl)/C(Cl)=C(\Cl)S(=O)c1ccccc1` (centres undefined), the inhibition was 23.4% (active).

On to `Cc1ccc2nc3n(c(=O)c2c1)CCC3`, for which the inhibition was -5.32% (inactive).

On to `Cc1ccc(S(=O)(=O)NCc2ccc(C(=O)NC3CCC(C)CC3)cc2)cc1` (centres undefined), for which the inhibition is -11.8% (inactive).

For the compound `Cc1nn(-c2ccccc2)c2c1c(C)c(CCC(=O)NCC1CCCO1)c(=O)n2C` (centres undefined), the inhibition is -15.7% (inactive).

Turning to `COc1ccc2c(CC(=O)OCC(=O)NC(N)=O)coc2c1`, the inhibition is -8.77% (inactive).

For the compound `COc1cc(NS(=O)(=O)c2ccc(NC(C)=O)cc2)cc(OC)c1`, the inhibition was -5.8% (inactive).

Consider `NNC(=O)CSc1nnc(-c2ccccc2)n1-c1ccccc1`, for which the inhibition was 25.5% (inactive).

For `O=C(Nc1ccc(C2CC2(Cl)Cl)cc1)c1cccc([N+](=O)[O-])c1` (centres undefined), the inhibition was -6.54% (inactive).

For the compound `COc1ccc(Cn2c(C)c(C)c(C#N)c2NC(=O)Nc2ccc(F)cc2)cc1`, the inhibition is -4.33% (inactive).

`CCOc1ccc2nc(N(CCCN(C)C)C(=O)c3ccc(C(=O)c4ccccc4)cc3)sc2c1`: the inhibition was 6.16% (inactive).

On to `Cc1cc(C)cc(OCC(=O)NC(C)c2ccccc2)c1` (centres undefined), for which the inhibition is -3.54% (inactive).

In the case of `Cc1cccc(NC(=O)CSc2nnc(-c3ccco3)o2)c1`, the inhibition is 2.82% (inactive).

Take `O=C(C[n+]1ccccc1)N/N=C/c1ccc(O)cc1`: the inhibition was -1.15% (inactive).

With `CCc1ccc(OCC2c3cc(OC)c(OC)cc3CCN2C(C)=O)cc1` (centres undefined), the inhibition was 45.6% (active).

Turning to `CCCCN(CCCC)CC(O)Cn1c2ccccc2c(=O)c2ccccc21` (centres undefined), the inhibition was 4.5% (inactive).

Regarding `CCCOc1ccccc1C1CC(=O)Nc2cc3c(cc21)OCO3` (centres undefined), the inhibition is 23.7% (active).

Turning to `COC(=O)c1cc(N2CCNCC2)nc2ccccc12`, the inhibition was 1.6% (inactive).

Consider `COc1ccc(Nc2cc(Cl)ccc2C(=O)O)cn1`, for which the inhibition is -11.5% (inactive).

With `COc1ccc(C(CCNCc2ccccc2F)c2ccc(F)cc2)cc1` (centres undefined), the inhibition is 27.6% (active).

Regarding `Cc1ccc(-c2nc(SCC(=O)Nc3ccccc3OC(F)F)c3c(C)c(C(=O)O)sc3n2)cc1`, the inhibition was 29.8% (active).

`COc1cccc(-n2c(SCC(=O)c3c[nH]c4ccccc34)nc3ccccc3c2=O)c1`: the inhibition was -11.6% (inactive).

Consider `Cc1ccc(S(=O)(=O)N(CC(O)CN2CCCCC2)c2cccc([N+](=O)[O-])c2)cc1` (centres undefined), for which the inhibition is -4.51% (inactive).

On to `CCN1/C(=C\c2ccc3ccccc3[n+]2CC)Sc2cc(C)ccc21`, for which the inhibition was 34.1% (active).

In the case of `COc1ccc(OCC(O)CNCCNc2nccc(C(F)(F)F)n2)cc1` (centres undefined), the inhibition was -3.59% (inactive).

`CCCCNC(=O)CSc1nc2ccc(NC(=O)CSc3nnc(N)s3)cc2s1`: the inhibition was -5.46% (inactive).

Values taken from PubChem BioAssay AID1861 (The Scripps Research Institute Molecular Screening Center, 2009).
